Consider three compounds from PubChem BioAssay (NCATS).

Records with an inconclusive call do not appear. Activity calls are given as the source filed them. Unless noted, calls come from the whole dose curve; as a rule, active = well fitted curve in the direction sought with a large enough effect; inconclusive = small, poorly fitted or top-dose-only effect, or another doubt; inactive = no such curve, though single readings can be large; an effect the other way counts as inactive or inconclusive.

The target of assay [1] is Lysosomal acid glucosylceramidase (Homo sapiens) (UniProt P04062). The assay can be described thus: Glucocerebrosidase-p2 (AID 348; in the data active = potency below about 10 µM; note: potency is the fitted concentration of half-maximal effect). Particulars: purified GBA, blue fluorogenic substrate, 40 min. The method in brief: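 Compounds titrated from 0.6 nM upwards against 0.2 nM enzyme in pH 5.9 citric acid/KH2PO4, taurocholate, tween-20; blue fluorogenic substrate 80 uM, 40 min room temperature, stopped and read Ex 365/Em 440 for AC50.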

Assay [2] is described as follows: AP1 Signaling Pathway (AID 357; active = well fitted curve in either direction with a large enough effect, not every such curve was filed as active;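 note: ME-180 reporter cells stimulated with EGF at its EC50 level; % is set by controls: 0 for no effect and ±100 for the full control effect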). Particulars: ME-180 AP-1-bla reporter, EGF-induced, beta-lactamase ratio, 5 h; at 7.69 µM (top of the series) unless noted. The method in brief: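 Beta-lactamase reporter under AP-1 response element, ME-180 background. Stimulus: EC50 EGF. Compound exposure 5 h, 37 °C. Detection: CCF4, 2.5 h RT, 460/530 nm. Values: AC50 from titration.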

The target of assay [3] is Cytochrome P450 1A2 (Homo sapiens) (UniProt P05177). The assay can be described thus: p450-cyp1a2 (AID 410; calls by dose curve; note: potency is the fitted concentration of half-maximal effect). Particulars: recombinant CYP1A2, luciferin-ME demethylation, luminescence; series mostly up to 57 µM. The method in brief: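 Human CYP1A2 (20nM) demethylated Luciferin-ME at its Km (100uM) in 100mM KPO4. After 10 min compound preincubation, NADPH regeneration ran the reaction 60 min at room temperature. Luciferin was read by luminescence, normalized to 57 uM furafylline.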

Assay [4] is described as follows: NFAT Signaling Pathway (AID 444; active = well fitted curve in either direction with a large enough effect, not every such curve was filed as active;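 note: carbachol stimulus at about its EC50 of 1 µM final; % is set by controls: 0 for no effect and ±100 for the full control effect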). Particulars: Jurkat NFAT-bla M1, carbachol, beta-lactamase ratio, 5 h; at 7.69 µM (top of the series) unless noted. Put shortly:
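Jurkat cells carrying an NFAT-driven β-lactamase reporter and co-transfected muscarinic M1 receptor were treated with compound plus carbachol (1 uM final, an EC50 level) for 5 h at 37 °C. CCF4 loading followed for 1 h at RT; 460/530 nm ratio gave %activity.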

The nature of assay [5]: Stat Signaling Pathway (AID 446; active = well fitted curve in either direction with a large enough effect, not every such curve was filed as active;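 note: ME-180 cervical cancer cells given 40 pM IL-6 alongside compound; SIE-controlled beta-lactamase reporter measured as 460/530 nm FRET emission ratio; % is set by controls: 0 for no effect and ±100 for the full control effect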). Particulars: ME-180 SIE beta-lactamase reporter, IL-6 stimulated, 5 h; at 7.69 µM (top of the series) unless noted. Put shortly:
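ME-180 SIE-bla cells; overnight plating; cpd + IL-6 40 pM, 5 h, 37 C; LiveBLAzer 2.5 h RT; 460/530 nm emission ratio. Normalized to 300 pM IL-6 and 125 nM JAK inhibitor controls.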

For assay [6], the target named is Glucocorticoid receptor (Homo sapiens) (UniProt P04150). The assay can be described thus: GR-GFP Redistribution (AID 450;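 active = compounds whose dose series gives a full or clear partial fitted curve of increased nuclear translocation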; note: potency is the fitted concentration of half-maximal effect). Particulars: U2OS GR-GFP nuclear translocation, laser cytometry, 2 h.
For assay [7] the target is unchanged. The assay is described as follows: GR-EFC Redistribution (AID 451; calls by dose curve; note: potency is the fitted concentration of half-maximal effect). Particulars: CHO-K1 GR-EFC translocation, beta-gal luminescence, 2 h. Put shortly:
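CHO-K1 cells stably expressing nuclear-localized β-gal enzyme acceptor and GR fused C-terminally to the enzyme donor fragment; ligand-driven nuclear translocation restores β-gal by complementation. Compounds titrated up to 46 uM final, 2 h at 37 °C; luminescence read.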

For assay [8], the target named is Mitogen-activated protein kinase 10 (Mus musculus) (UniProt Q61831). The assay can be described thus: JNK3 AlphaScreen Assay (AID 530; active = well fitted curve in either direction with a large enough effect, not every such curve was filed as active;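 note: kinase came from lysate of stimulated human HepG2 cells; % is set by controls: 0 for no effect and ±100 for the full control effect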). Particulars: JNK3 lysate, c-Jun phosphorylation; series mostly up to 57.1 µM. Put shortly: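 JNK3 came from HepG2 lysates pre-activated with IL-1beta and TNF-alpha and phosphorylated biotinylated GST-cJun (1-79) at 10 uM ATP, pH 7.6, room temperature. Compounds were titrated. AlphaScreen signal used anti-phospho-cJun (Ser73) antibody.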
On the technique in general: Bead proximity is the source of the signal in Alpha formats.

Assay [9] in a line: Confirmation and Secondary Assay for Modulators of Hemoglobin Beta Chain Splicing at IVS2 654 locus (AID 910).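 Note: per-well total GFP intensity by laser scanning cytometry after 2-day treatment; % of control where 0% means no effect.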 Particulars: HeLa EGFP-654 splicing reporter, GFP fluorescence, 48 h; series mostly up to 38.3 µM. The method in brief: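 HeLa cells stably carrying EGFP interrupted by mutant beta-globin IVS2-654 intron (CMV-driven) were treated with compound for 2 days at 37C; corrected splicing was scored as total peak GFP intensity per well (488 nm excitation, 500-520 nm emission).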

The nature of assay [10]: Confirmation and Secondary Assay for Modulators of Hemoglobin Beta Chain Splicing at IVS2 705 locus (AID 930).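 Note: HeLa cells stably expressing the EGFP-705 splicing reporter; % of control where 0% means no effect.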 Particulars: HeLa EGFP-705 splicing reporter, GFP fluorescence, 48 h; series mostly up to 38.3 µM. The method in brief:
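Restored EGFP fluorescence after 2-day compound exposure reports splicing correction in IVS2-705 EGFP reporter HeLa cells; positive control was 500 nM splice-blocking PNA oligo. Signal measured as well total peak GFP intensity (488 nm excitation).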

The nature of assay [11]: qHTS Assay for Lipid Storage Modulators (AID 1519; calls by dose curve). Particulars: Drosophila S3 cells, BODIPY lipid droplet/cell ratio, laser cytometry, cells loaded with oleic acid; for activity change, negative = inhibition: at 57.5 µM (top of the series). The method in brief: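 Cells seeded at 5,000 per well were treated with compounds over a concentration series and loaded with oleic acid (400 uM, as added). Lipid droplet fluorescence (488 nm excitation, 500-530 nm channel) was read by laser-scanning cytometry and normalized to 20 uM Triacsin C.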
A general note: qHTS replaces the single test concentration by a dilution series.

The target of assay [12] is Ubiquitin carboxyl-terminal hydrolase 1 (Homo sapiens) (UniProt O94782). The assay can be described thus: Inhibitors of USP1/UAF1: Pilot qHTS (AID 504865).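 Note: rhodamine fluorescence freed from ubiquitin-rhodamine substrate followed over time; top concentration of the series differs between compounds; % is set by controls: 0 for no effect and ±100 for the full control effect; nearly all actives have a fitted effect of over 35% in size.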 Particulars: purified USP1/UAF1, Ub-rhodamine cleavage fluorescence; series mostly up to 54.9 µM. Put shortly: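 Kinetic fluorescence assay: 1nM USP1/UAF1, 15 min compound preincubation, then 150nM Ub-Rho; 480/540 nm.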

Assay [13] in a line: Primary qHTS for small molecule stabilizers of the endoplasmic reticulum resident proteome: Secreted ER Calcium Modulated Protein (SERCaMP) assay (AID 1508630). Note: % is set by controls: 0 for no effect and ±100 for the full control effect. Particulars: SH-SY5Y GLuc-SERCaMP (Gaussia luciferase released on ER calcium loss) secretion, thapsigargin, luminescence; series mostly up to 38.4 µM. The method in brief:
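GLuc-SERCaMP-expressing SH-SY5Y cells, pretreated 16 h with compound, are challenged with thapsigargin to empty ER calcium stores; after 4 h, coelenterazine is added directly to the medium and luminescence is imaged.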

Assay [14] concerns the target Cytochrome P450 3A4 (Homo sapiens) (UniProt P08684). The assay is described as follows: qHTS Assay for Inhibitors and Substrates of Cytochrome P450 3A4 (AID 884). Note: potency is the fitted concentration of half-maximal effect; nearly all actives have a fitted effect of over 50% in size. Particulars: recombinant CYP3A4, Luciferin-PPXE luminescence; series mostly up to 57.1 µM. Put shortly: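 20 nM human CYP3A4 with 25 uM Luciferin-PPXE (at KM) in 200 mM KPO4, preincubated 10 min with compound; NADPH regeneration started a 60 min RT reaction. Luciferin detected by luminescence, normalized to 57 uM ketoconazole as full inhibition.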

The target is the same in assay [15]. The assay is described as follows: qHTS Assay for Activators of Cytochrome P450 3A4 (AID 885). Note: nearly all actives have a fitted effect of over 65% in size. Particulars: recombinant CYP3A4, Luciferin-PPXE luminescence, 60 min; series mostly up to 57.1 µM. The method in brief: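 20nM CYP3A4 + 25uM Luciferin-PPXE (=KM), 200mM KPO4; cpd 10 min RT; NADPH regen, 60 min RT; stop w/ detection buffer, 20 min; luminescence. Normalized to 57 uM ketoconazole.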

Assay [16] deals with Cytochrome P450 2D6 (Homo sapiens) (UniProt P10635). The assay can be described thus: qHTS Assay for Inhibitors and Substrates of Cytochrome P450 2D6 (AID 891). Note: potency is the fitted concentration of half-maximal effect; nearly all actives have a fitted effect of over 60% in size. Particulars: recombinant CYP2D6, luciferin-ME EGE luminescence; series mostly up to 57.1 µM. The method in brief:
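Human CYP2D6 (5 nM) with 30 uM Luciferin-ME EGE (at Km) in 100 mM KPO4, compound preincubated 10 min, then NADPH regeneration system for 60 min at room temperature. Luciferin read by luminescence; normalized to 1.43 uM quinidine.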

Assay [17] addresses Cytochrome P450 2C19 (Homo sapiens) (UniProt P33261). The assay can be described thus: qHTS Assay for Inhibitors and Substrates of Cytochrome P450 2C19 (AID 899). Note: potency is the fitted concentration of half-maximal effect; nearly all actives have a fitted effect of over 60% in size. Particulars: recombinant CYP2C19, luciferin-H EGE luminescence; series mostly up to 57.1 µM. Put shortly: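 NADPH-dependent conversion of Luciferin-H EGE (10uM, at KM) by 5nM enzyme in 50mM KPO4, 60 min at 37C following 10 min compound preincubation. Stopped with luciferin detection buffer; luminescence read after 20 min.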

Assay [18] can be described thus: qHTS Assay for Identification of Small Molecule Agonists for Hypoxia Response Element Signaling Pathway (AID 914; active = well fitted activation curve with a large enough effect in the signal ratio, with a control signal flat, not every such curve was filed as active; the % refers to the signal ratio; note: % of control where 0% means no effect). Particulars: ME-180 (cervical carcinoma) HRE-bla reporter, beta-lactamase ratio, CoCl2, 17 h; activation: stronger effect = higher value. The method in brief:
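AC50 values come from titration-series %Activity, taken as the 460/530nm ratio of CCF4 fluorescence (excitation 405nm). CellSensor HRE-bla ME-180 cells were treated 17 hours at 37 C with compound plus an EC50 level of CoCl2.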

Assay [19] concerns the target 3',5'-cyclic-AMP phosphodiesterase 4B (Homo sapiens) (UniProt Q07343). The assay can be described thus: qHTS Assay for Inhibitors of PDE-IV (AID 607; active = well fitted activation curve with a large enough effect in the main read-out, with a control signal flat, not every such curve was filed as active; note: % of control where 0% means no effect). Particulars: HEK293 ACTOne CNG channel cells, membrane potential fluorescence; series mostly up to 22.9 µM. The method in brief: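 ACTOne HEK293 cells carry a modified cAMP-gated CNG channel and express endogenous PDE4; plated 1000 cells/well, compounds up to 22.9 uM final. Membrane-potential dye fluorescence (ex 535/em 590) was read; parental cells received 10 uM forskolin + 100 uM RO 20-1724.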

Setting [20] is: measured here: cell count channel max response.
Where [21] appears, read: measured here: lipid channel max response.

Cytochrome P450 3A4 (Homo sapiens), sequence (P08684 whole entry, looked up): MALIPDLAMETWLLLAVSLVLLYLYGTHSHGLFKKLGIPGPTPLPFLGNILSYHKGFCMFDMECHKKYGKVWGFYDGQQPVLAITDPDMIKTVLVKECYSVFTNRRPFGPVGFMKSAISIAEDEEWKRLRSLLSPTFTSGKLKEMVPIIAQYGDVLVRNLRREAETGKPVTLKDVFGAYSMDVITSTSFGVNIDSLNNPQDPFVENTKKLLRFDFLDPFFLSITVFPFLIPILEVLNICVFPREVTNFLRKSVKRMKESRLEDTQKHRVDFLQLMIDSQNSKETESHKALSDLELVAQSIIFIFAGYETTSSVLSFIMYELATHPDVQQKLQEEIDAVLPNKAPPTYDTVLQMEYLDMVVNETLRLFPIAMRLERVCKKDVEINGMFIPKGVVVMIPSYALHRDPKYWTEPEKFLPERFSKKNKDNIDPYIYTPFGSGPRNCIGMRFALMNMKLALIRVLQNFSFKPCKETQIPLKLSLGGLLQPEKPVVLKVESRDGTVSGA
Lysosomal acid glucosylceramidase (Homo sapiens), sequence (P04062 whole entry, looked up): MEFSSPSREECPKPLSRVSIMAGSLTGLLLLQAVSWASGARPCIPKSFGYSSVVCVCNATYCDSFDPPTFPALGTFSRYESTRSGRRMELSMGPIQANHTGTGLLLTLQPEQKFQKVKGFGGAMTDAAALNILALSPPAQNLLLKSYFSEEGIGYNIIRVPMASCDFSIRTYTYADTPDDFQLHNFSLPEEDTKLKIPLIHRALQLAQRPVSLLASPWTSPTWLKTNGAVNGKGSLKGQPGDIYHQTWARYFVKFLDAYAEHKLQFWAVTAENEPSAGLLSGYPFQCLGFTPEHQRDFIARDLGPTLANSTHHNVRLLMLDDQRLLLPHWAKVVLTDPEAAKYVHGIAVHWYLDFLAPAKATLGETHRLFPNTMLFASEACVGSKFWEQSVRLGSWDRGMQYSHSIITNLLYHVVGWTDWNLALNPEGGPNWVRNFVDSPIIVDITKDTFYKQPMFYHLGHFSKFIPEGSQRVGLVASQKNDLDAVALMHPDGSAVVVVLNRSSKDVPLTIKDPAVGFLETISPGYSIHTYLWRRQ
Cytochrome P450 1A2 (Homo sapiens), sequence (P05177 whole entry, looked up): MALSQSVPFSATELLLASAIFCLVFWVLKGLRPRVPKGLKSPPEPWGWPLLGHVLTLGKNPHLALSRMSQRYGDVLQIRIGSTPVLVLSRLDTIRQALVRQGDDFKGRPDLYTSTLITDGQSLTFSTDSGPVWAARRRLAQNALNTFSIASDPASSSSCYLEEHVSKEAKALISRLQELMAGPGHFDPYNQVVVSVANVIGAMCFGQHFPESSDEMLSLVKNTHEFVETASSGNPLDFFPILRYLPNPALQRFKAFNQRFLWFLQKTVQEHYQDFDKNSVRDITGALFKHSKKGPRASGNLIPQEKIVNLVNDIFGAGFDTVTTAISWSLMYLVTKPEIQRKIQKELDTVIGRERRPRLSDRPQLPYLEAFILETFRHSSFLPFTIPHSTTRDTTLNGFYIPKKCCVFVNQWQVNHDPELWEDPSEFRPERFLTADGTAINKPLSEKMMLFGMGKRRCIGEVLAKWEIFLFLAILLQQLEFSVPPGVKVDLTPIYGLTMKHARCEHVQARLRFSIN
Glucocorticoid receptor (Homo sapiens), sequence (P04150 whole entry, looked up): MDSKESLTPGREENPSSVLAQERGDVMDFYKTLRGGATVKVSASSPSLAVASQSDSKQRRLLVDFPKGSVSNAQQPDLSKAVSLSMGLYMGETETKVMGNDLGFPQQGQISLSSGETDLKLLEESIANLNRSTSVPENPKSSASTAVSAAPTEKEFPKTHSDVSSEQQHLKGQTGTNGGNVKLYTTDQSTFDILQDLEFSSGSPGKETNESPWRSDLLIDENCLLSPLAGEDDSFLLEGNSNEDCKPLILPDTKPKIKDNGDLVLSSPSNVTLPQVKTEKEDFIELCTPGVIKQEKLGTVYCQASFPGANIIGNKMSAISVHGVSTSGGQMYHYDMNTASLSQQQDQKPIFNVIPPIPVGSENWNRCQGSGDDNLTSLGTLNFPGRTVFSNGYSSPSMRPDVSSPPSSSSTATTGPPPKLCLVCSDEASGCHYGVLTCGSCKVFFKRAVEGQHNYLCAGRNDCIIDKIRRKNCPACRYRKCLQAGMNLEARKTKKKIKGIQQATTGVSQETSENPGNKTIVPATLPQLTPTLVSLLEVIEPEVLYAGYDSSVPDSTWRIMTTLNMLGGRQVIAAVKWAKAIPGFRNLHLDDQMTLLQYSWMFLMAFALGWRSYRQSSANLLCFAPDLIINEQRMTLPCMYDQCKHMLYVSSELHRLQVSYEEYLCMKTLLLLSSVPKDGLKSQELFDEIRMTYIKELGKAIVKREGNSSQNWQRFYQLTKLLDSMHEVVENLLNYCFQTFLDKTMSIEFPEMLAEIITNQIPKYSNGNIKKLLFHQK
3',5'-cyclic-AMP phosphodiesterase 4B (Homo sapiens), sequence (Q07343 whole entry, looked up): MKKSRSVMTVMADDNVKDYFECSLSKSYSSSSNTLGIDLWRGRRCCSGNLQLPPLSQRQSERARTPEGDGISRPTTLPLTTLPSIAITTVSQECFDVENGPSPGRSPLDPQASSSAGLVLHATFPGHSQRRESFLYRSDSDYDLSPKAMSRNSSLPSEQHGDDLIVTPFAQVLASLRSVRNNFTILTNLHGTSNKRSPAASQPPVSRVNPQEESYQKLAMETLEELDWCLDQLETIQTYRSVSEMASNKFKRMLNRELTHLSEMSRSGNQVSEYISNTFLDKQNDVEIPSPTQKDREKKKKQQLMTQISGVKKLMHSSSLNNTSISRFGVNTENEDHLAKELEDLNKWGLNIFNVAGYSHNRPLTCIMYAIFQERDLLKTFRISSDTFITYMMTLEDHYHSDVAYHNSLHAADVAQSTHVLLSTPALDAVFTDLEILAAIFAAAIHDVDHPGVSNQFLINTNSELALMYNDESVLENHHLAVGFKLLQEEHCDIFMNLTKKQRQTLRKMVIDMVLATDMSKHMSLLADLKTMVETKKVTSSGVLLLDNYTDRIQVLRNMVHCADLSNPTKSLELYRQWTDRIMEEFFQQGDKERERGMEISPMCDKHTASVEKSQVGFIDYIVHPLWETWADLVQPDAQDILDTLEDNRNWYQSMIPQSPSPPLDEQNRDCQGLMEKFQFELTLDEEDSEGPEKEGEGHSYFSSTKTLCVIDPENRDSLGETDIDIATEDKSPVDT
Cytochrome P450 2D6 (Homo sapiens), sequence (P10635 whole entry, looked up): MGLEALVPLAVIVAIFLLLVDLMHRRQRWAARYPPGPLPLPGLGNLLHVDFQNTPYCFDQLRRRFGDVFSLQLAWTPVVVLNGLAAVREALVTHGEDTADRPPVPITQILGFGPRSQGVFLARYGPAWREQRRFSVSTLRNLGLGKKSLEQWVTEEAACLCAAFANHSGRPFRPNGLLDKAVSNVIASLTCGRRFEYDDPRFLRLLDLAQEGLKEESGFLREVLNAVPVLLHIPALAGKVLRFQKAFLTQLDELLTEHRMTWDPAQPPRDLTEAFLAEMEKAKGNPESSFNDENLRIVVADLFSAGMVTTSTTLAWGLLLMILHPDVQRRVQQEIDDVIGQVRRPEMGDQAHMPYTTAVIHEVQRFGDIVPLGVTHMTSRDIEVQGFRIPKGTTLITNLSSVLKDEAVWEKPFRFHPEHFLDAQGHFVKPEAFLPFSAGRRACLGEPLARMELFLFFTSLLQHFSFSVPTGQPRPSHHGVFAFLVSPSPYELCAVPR
Cytochrome P450 2C19 (Homo sapiens), sequence (P33261 whole entry, looked up): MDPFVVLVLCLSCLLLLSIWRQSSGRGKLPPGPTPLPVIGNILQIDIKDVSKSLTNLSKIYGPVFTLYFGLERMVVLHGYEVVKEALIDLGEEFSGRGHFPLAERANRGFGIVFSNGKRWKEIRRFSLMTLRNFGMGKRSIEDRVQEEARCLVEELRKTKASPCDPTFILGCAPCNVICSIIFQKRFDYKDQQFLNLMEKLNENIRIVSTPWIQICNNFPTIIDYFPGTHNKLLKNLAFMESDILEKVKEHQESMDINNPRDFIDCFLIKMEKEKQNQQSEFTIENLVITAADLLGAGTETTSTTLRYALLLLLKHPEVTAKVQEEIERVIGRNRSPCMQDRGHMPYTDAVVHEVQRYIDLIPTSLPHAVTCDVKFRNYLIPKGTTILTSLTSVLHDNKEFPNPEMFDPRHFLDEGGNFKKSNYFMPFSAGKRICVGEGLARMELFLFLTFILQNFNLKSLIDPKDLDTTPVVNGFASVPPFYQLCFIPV
Ubiquitin carboxyl-terminal hydrolase 1 (Homo sapiens), sequence (O94782 whole entry, looked up): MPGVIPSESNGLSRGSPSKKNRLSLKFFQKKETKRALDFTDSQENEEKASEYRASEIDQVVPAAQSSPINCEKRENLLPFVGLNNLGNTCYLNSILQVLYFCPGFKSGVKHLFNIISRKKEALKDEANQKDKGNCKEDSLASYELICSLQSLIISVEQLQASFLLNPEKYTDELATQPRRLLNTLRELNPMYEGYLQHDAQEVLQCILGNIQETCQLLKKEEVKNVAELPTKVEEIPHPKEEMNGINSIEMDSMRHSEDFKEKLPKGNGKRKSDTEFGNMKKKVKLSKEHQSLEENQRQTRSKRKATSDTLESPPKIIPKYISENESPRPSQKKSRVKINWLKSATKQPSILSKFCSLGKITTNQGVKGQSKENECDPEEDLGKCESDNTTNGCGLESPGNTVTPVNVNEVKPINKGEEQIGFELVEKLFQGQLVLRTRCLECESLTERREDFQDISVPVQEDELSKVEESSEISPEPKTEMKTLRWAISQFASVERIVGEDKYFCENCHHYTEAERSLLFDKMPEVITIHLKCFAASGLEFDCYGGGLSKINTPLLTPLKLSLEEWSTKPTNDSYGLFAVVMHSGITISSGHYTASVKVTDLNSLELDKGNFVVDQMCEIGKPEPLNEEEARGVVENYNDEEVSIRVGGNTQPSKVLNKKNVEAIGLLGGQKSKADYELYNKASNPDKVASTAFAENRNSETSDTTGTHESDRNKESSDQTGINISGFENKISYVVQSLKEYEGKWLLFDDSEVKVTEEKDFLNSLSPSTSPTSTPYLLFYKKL

With `COCCNc1ccnc(-c2ccccc2CN(C)C)n1`, the Potency in assay [1] is > 11.4 µM (inactive); in assay [3], 5.01 µM (active); in [6] it was > 46 µM (inactive); in [7], > 46 µM (inactive). Further, the activity change, negative = inhibition is 3.13% (inactive) in [2], -0.192% (inactive) in assay [4] and 1.95% (inactive) in [11]. Also, the activity, negative = inhibition in assay [5] was 11.3% (inactive). For the same compound, the call in assay [8], in assay [9] and in assay [10] was inactive. Besides, the max response in assay [11] (setting [20]) was -5.81%; in assay [11] (setting [21]), 7.72%. Also, the Potency result in assay [12] and in assay [13] was “inactive” throughout.
Take `Cc1cccc(CNc2ncncc2-c2ccc3c(c2)OCO3)c1`: the Potency in assay [1] is > 11.4 µM (inactive); in assay [3], 0.126 µM (active); in [6], > 46 µM (inactive); in assay [7], > 46 µM (inactive); in assay [14], 0.251 µM (active); in [16], 6.31 µM (active). In addition, the Potency in assay [17] is 0.501 µM (active). Besides, the activity change, negative = inhibition in [2] is -0.728% (inactive); in assay [4] it was -2.79% (inactive); in [11] it was 12.7% (inactive). The activity, negative = inhibition in assay [5] is -19.6% (inactive). Also, the compound was called inactive in assay [8], in assay [9] and in assay [10]. The Potency entry in assay [15] and in assay [13] was “inactive” throughout. Further, the activation in assay [18] was -16.9% (inactive). For the same compound, the results for the max response in assay [11] (setting [20]) and in assay [11] (setting [21]) were 7.25% and 23.1%, respectively.
For `COc1ccccc1CNc1ncncc1-c1cccnc1`, the Potency was > 11.4 µM (inactive) in assay [1]; 0.794 µM (active) in assay [3]; > 46 µM (inactive) in assay [6]; > 46 µM (inactive) in [7]; 0.794 µM (active) in assay [14]. Besides, the results for the activity change, negative = inhibition in assay [2], in assay [4] and in assay [11] were 3.62% (inactive), 2.12% (inactive) and 3.76% (inactive), respectively. In addition, in assay [5], the activity, negative = inhibition is 5.57% (inactive). Also, the result in assay [8] was inactive. In addition, the Potency entry in assay [19], in assay [15] and in assay [13] was “inactive” throughout. For the same compound, the max response is 11.7% in assay [11] (setting [20]) and 13.8% in assay [11] (setting [21]).
